A selection: hits, their analogues and other compounds. The true share with any hit is near 5.9%.
GLP1R cytotox: cytotoxic in the GLP-1 receptor inverse agonist counter-screen. AID 624418. Potency, µM (doses to about 38.3 µM), for inactives: at the top dose activity change, negative = inhibition, actives largely listed as inhibitors. HEK293 cAMP-luciferase reporter cells, luminescence, 24 h. 410,000 tested, 0.13% active;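 also: loss of luciferase light is scored as toxicity; % is scaled to controls: 0 for no effect and ±100 for the full control effect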
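Quantitative HTS format, 1536 wells, 200 cells/uL seeded. Compounds: 23 nL, 24 h, 37 °C. Detection: luciferase reagent, luminescence at 12 min RT; decreased signal taken as cytotoxic.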
GLP1R inv ag: acts as inverse agonist at human GLP-1 receptor | P43220 | HEK293 GLP-1R CRE-luciferase, luminescence, 24 h; GLP-1R form is constitutively active | Potency, µM (highest dose often 38.3 µM), without a hit: at the top dose activity change, negative = inhibition, actives largely listed as inhibitors | 410,000 tested, 1.6% active | AID 624417; also: % is scaled to controls: 0 for no effect and ±100 for the full control effect; nearly all actives have a fitted effect of over 55% in size
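Assay principle: reduced luminescence from a cAMP-responsive reporter in HEK293 cells co-expressing a constitutively active GLP-1R. Conditions: 24 hr compound incubation, 37 deg C, 5% CO2.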
VP16 counter: counter-screen for ROR gamma inhibitors: Gal4-VP16 reporter | AID 2546 | 310,000 tested, 3.5% active | Potency, µM (top dose mostly 53.6 µM), for the others: at the highest dose activity, negative = inhibition, usual class: inhibitors | Drosophila S2 Gal4-VP16 UAS-luciferase, luminescence, 20 h;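 also: Gal4-VP16 expression switched on by copper sulfate through the metallothionein promoter; % is scaled to controls: 0 for no effect and ±100 for the full control effect; nearly all actives have a fitted effect of over 50% in size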
RORg inh: inhibitors of mouse ROR gamma transcriptional activity. P51450. Drosophila S2 Gal4-RORgamma UAS-luciferase reporter, 20 h. Potency, µM (series often up to 53.6 µM), without a hit: at the highest dose activity change, negative = inhibition, usual class: inhibitors. 310,000 tested, 5.4% active; also: % is scaled to controls: 0 for no effect and ±100 for the full control effect; nearly all actives have a fitted effect of over 60% in size
Target sequence (P51450 whole entry, looked up, the tested form may be a part): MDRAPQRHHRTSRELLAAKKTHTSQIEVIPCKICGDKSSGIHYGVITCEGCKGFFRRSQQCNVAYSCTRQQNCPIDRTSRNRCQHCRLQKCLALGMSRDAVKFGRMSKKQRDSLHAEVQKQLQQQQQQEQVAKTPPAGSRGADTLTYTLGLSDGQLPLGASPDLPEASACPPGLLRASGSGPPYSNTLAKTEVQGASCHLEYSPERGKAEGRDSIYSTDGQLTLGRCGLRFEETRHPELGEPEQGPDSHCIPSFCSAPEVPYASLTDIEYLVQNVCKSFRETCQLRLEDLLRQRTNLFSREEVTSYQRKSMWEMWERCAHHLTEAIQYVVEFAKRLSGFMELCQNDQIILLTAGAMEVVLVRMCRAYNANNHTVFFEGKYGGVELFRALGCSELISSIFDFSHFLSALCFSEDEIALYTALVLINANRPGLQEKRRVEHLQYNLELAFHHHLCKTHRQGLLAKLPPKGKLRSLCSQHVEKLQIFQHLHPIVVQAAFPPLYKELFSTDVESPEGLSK
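Drosophila Schneider cells stably carrying a metallothionein-driven Gal4 DBD–ROR gamma fusion and a UAS-Photinus luciferase reporter were exposed to compound for 1 hr, then induced with copper sulfate (700 uM final) for 20 hr at ambient temperature before luminescence reading.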
GLP1R ag: activates the human GLP-1 receptor; P43220; HEK293 GLP-1R CRE-luciferase, luminescence, 4-6 h; cells express a hypersensitive GLP-1R form; Potency, µM (highest dose often 45.6 µM), for the others: top-dose activation, usual class: activators; 380,000 tested, 0.007% active; AID 624172; also: % of control where 0% means no effect
The depositor's hits bear a star; ? = inconclusive; . = no result given; [ ] = remark or other dose. Calls follow the shape of the dose curve; as a rule, active = well fitted curve in the direction sought with a large enough effect; inconclusive = small, poorly fitted or top-dose-only effect, or another doubt; inactive = no such curve, though single readings can be large; an effect the other way counts as inactive or inconclusive. Potency is read from the fitted curve at half-maximal effect.

SMILES	GLP1R cytotox	GLP1R inv ag	VP16 counter	RORg inh	GLP1R ag
COc1ccc(/C=N/Nc2nnc(-c3ncc[nH]3)c3ccccc23)cc1	-2.6%	-1.3%	4.47µM*	2.82µM*	0.4%
CCc1oc2ccccc2c1C(=O)c1cc(I)c(O)c(I)c1	.	.	-8.9%	3.1%[10 µM]	-0.6%
Cc1ccccc1-c1cc(N2CCNCC2)ncn1	.	.	-1.7%	-1.9%	.
COc1ccc([C@]23Cc4cc(OC)c(OC)cc4C(O2)c2c(cc(C)n(Cc4ccccc4)c2=O)O3)cc1	.	.	?	4.8%[10 µM]	.
Cc1cccc(NC(=S)N2CCC(c3nc4ccccc4o3)CC2)c1C	-11.6%	?	?	10µM*	-0.6%
COC(=O)[C@H](C)NC(=O)C/C=C\[C@@H](C)[C@H]1C=C[C@H](O)[C@@H](CO)O1	.	.	11.4%[10 µM]	-15.7%[10 µM]	.
COc1ccc(CCN2C(=O)CSC2=S)cc1OC	?	5.62µM*	-11.2%	?	1.5%
Cc1ccc(SCC(=O)Nc2nnc(-c3ccco3)o2)cc1	-18.8%	1.9%	.	.	-0.4%
CCOC(=O)c1ccc(NC(=O)c2c(NCc3ccc(OC)c(OC)c3OC)sc3c2CCC(C)C3)cc1 (stereo not given)	5.9%	7.0%	.	.	.
COc1ccc(C(=O)Nc2ccc(NC(=O)c3cccs3)cc2)cc1[N+](=O)[O-]	2.3%	?	-9.5%	-38.3%	12.9%
O=c1c2ccccc2[nH]c(=S)n1CC1CCCO1 (stereo not given)	4.9%	3.2%	.	.	-0.1%
Fc1ccc(NC(=S)Nc2nccs2)cc1	?	?	1µM*	0.316µM*	9.6%
COc1ccc(O)c(/C=N/NC(=S)Nc2cccnc2)c1	2.2%	?	-23.1%	6.31µM*	-0.2%
Fc1ccc(F)c(NC(=S)NCCc2ccccc2)c1	-7.6%[7.66 µM]	-22.5%[7.66 µM]	?	4.47µM*	1.4%
Cc1nc(SCC(=O)Nc2ccc(Cl)cc2C(F)(F)F)[nH]c(=O)c1Cc1ccccc1	2.5%	6.2%	.	.	-1.6%
Cc1cc(C)cc(NC(=S)NC(=O)CCN2C(=O)c3ccccc3C2=O)c1	-3.5%	0.7%	4.47µM*	3.55µM*	-0.7%
CCc1ccccc1NC(=S)NC1CC2CCC(C1)N2Cc1ccc(F)cc1 (stereo not given)	0.9%	?	?	7.08µM*	2.1%
CC(=O)Nc1ccc(Nc2nc(-c3ccccc3)nc3ccccc23)cc1	0.2%	-15.5%	12.6µM*	-28.3%	7.4%
CC(=O)c1cnc(Nc2nc(C)c3cc(C)c(C)cc3n2)nc1C	-9.2%	39.8%	-0.9%[0.365 µM]	3.55µM*	-5.2%
COCCCNC(=S)NNC(=S)Nc1ccc(F)cc1F	1.3%	0.0%	-16.6%	7.08µM*	-13.4%
Cc1cc(SCC(=O)N/N=C/c2ccccc2C(=O)O)c(C)cc1Br	5.7%	-34.1%	3.6%	-2.1%	6.0%
O=C(N/N=C/c1cc([N+](=O)[O-])ccc1O)c1cccc2ccccc12	.	.	2.24µM*	2.82µM*	.
CCCc1cnc2c(c1SCc1ccc(C(F)(F)F)cc1)c(=O)n(C)c(=O)n2C	0.4%	17.1%	.	.	.
COc1ccc(NC(=O)CN(C)CC(=O)Nc2cccc(F)c2)cc1Cl	-14.1%	10µM*	-21.8%	16.6%	22.1%
N=c1c2c(ncn1CCCO)Oc1c(ccc3ccccc13)C2c1ccccc1 (stereo not given)	?	?	?	17.8µM*	0.5%
SMILES	GLP1R cytotox	GLP1R inv ag	VP16 counter	RORg inh	GLP1R ag
COc1ccc(N2CCN(C(=O)C3CCC(Cn4c(=S)[nH]c5ccccc5c4=O)CC3)CC2)cc1 (stereo not given)	-4.8%	0.0%	7.08µM*	3.55µM*	7.8%
OC(CNCc1ccccc1)Cn1ccc2ccccc21 (stereo not given)	10.7%	?	-4.4%	11.0%	6.8%
O=C(c1cc(COc2cccc3cnccc23)on1)N1CCCC(CCCO)C1 (stereo not given)	3.6%	5.2%	2.82µM*	?	0.6%
CCOC(=O)C1(CCCc2ccccc2)CCN(Cc2cnn(C)c2)CC1	2.8%	?	3.5%	-2.3%	13.5%
CCc1nc(Nc2ccc3c(c2)OCO3)c2oc3ccccc3c2n1	66.3%	-28.2%	-3.6%	-0.9%	3.3%
Cc1ccc(Sc2ncccc2COC(=O)Nc2ccccc2)cc1	-2.1%	7.94µM*	?	?	0.3%
O=C(NC(=S)Nc1cccc2cccnc12)c1ccccc1	-6.1%	3.6%	6.31µM*	2.24µM*	-1.1%
CC(=O)Nc1ccccc1/C=C/c1ccc2c(C)ccc(O)c2n1	-3.8%	65.5%	28.2µM*	8.91µM*	-4.0%
COc1ccc(CCNC(=O)C(=O)Nc2ccc(C)c(C)c2)cc1	-6.5%	4.1%	.	.	.
COc1cc2c(C=O)c3c4c(cc(OC)c(OC)c4c2cc1OC)CCN3C	.	.	-12.0%	-29.0%	.
CC(/C=N/NC(=S)Nc1cccc(S(=O)(=O)N(C)C)c1)c1ccccc1 (stereo not given)	-6.6%	-24.0%	-15.2%	-29.9%	-0.1%
Cc1ccc2c(Cl)cc(Cl)c(OCC(=O)Nc3ccc(C)c(S(=O)(=O)N(C)C)c3)c2n1	.	.	7.08µM*	7.08µM*	.
Cc1cccc(C(=O)N2CCC(=O)N([C@H](COCc3cccc(C(F)(F)F)c3)Cc3ccccc3)CC2)c1	?	11.2µM*	2.4%[40.7 µM]	3.0%[40.7 µM]	0.2%
CCc1nnc(NC(=O)c2nc(S(=O)(=O)Cc3ccc(C)cc3)ncc2Cl)s1	?	?	11.2µM*	15.8µM*	-3.8%
COc1cc(CNC(=O)c2cccc(COc3ccc(Cl)cc3)c2)cc(OC)c1	-17.2%	3.16µM*	-1.7%	?	-10.5%
Cc1ccc(C(=O)Nc2ccc(C(=O)N/N=C/c3c[nH]c4ccccc34)cc2)cc1	-26.5%	?	-22.8%	4.0%	-1.4%
O=C(O[C@@H]1Cc2c(O)cc(O)cc2OC1c1ccc(O)c(O)c1)c1cc(O)c(O)c(O)c1 (stereo not given in full)	.	.	-5.4%	-32.1%	.
COc1ccc(NC(=O)N2CC3(CCN(C(=O)c4cccc(F)c4)CC3)C2)cc1	.	.	-9.9%	9.5%	.
C/C(=N\NC(=O)c1cc(C)oc1C)c1ccc2c(c1)OCO2	5.7%	21.8%	13.6%	-7.9%	0.7%
O=C(N/N=C/c1c[nH]c2ccccc12)c1cccc([N+](=O)[O-])c1	-8.9%	?	?	12.6µM*	14.8%
Cc1ccc(O)c(C(=O)CC(=O)c2ccc(C(C)(C)C)cc2)c1	1.5%	-14.0%	5.01µM*	5.62µM*	-3.4%
COc1cccc(NC(=O)Nc2cccc(C(=O)O)c2)c1	5.1%	2µM*	?	?	-3.5%
Cc1ccc2c(Cl)cc(Cl)c(OCC(=O)Nc3cccc(S(N)(=O)=O)c3)c2n1	-0.8%	71.0%	?	14.1µM*	22.1%
O=C(/C(=C(\O)c1ccccc1)c1nc2ccccc2[nH]1)c1ccccc1	?	10µM*	?	7.94µM*	9.8%
O=S(=O)(c1ccc(Cl)cc1)c1nc(-c2cccs2)oc1N1CCCCC1	15.1%	5.9%	.	.	.

From PubChem BioAssay
